# Laboratory results published in PubChem BioAssay (EPA / NIEHS).
# Records with an inconclusive call do not appear. Active and inactive are the calls of the source. Rule for the calls: active = hit-call score of the fitted dose curve at least 0.9, where 1 is the maximum; inconclusive = response in the unintended direction; inactive = score below 0.9.
# Read-out: glucuronosyltransferase (UGT1A1), UGT1A1 (gene 54658)
# Test: CLD_UGT1A1_48hr: CellzDirect (CLD) Gene Expression Assay for glucuronosyltransferase (UGT1A1) at 48 hours (AID 2283709);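 note: actives increase expression relative to DMSO so potency refers to induction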
# Description: CLD_48hr is a cell-based, multiplexed-readout assay that uses hepatocyte, a human liver primary cell, with measurements taken at 48 hours after chemical dosing in a 96-well plate.CLD_UGT1A1_48hr is one of 16 assay component(s) measured or calculated from the CLD_48hr assay. It is designed to make measurements of mRNA induction, a form of inducible reporter, as detected with chemiluminescence signals by Quantitative Nuclease Protection Assay (qNPA) technology.Data from the assay component CLD_UGT1A1_48hr was analyzed at the endpoint, CLD_UGT1A1_48hr, in the positive analysis fitting direction relative to DMSO as the negative control and baseline of activity. Using a type of inducible reporter, gain-of-signal activity can be used to understand changes in the reporter gene as they relate to the gene UGT1A1. Furthermore, this assay endpoint can be referred to as a primary readout. To generalize the intended target to other relatable targets, this assay endpoint is annotated to the transferase intended target family, where subfamily is glucuronosyltransferase.
# Human hepatocyte cultures were treated daily for two consecutive days with fresh dosing solutions containing appropriate concentrations of the 320 ToxCast chemicals (chemical identities were blinded to CellzDirect and other ToxCast collaborators), vehicle control (0.2% DMSO), and positive control inducers as summarized in Table 1. Due to the large number of treatment groups and chemicals examined, the ToxCast chemicals were divided into two groups (spanning two independent cultures of hepatocytes from separate donor preparations (Hu778: ToxCast plates 1 and 2; Hu776: ToxCast plates 3 and 4). Each preparation of human hepatocyte cultures was treated with respective vehicle control, medium only control, set of six positive controls/reference chemicals for the five hepatic receptor pathways, and a subset of eight of the ToxCast chemicals (indoxacarb, pyrithiobac-sodium, norflurazon, cyhalofop-butyl, methomyl, thiram, acetochlor, and propiconazole). These replicate data, coupled with internal replicates designed within the blinded ToxCast chemical library, provided additional data to evaluate interindividual differences between hepatocyte preparations and their potential impact on chemical profiles.Cell morphology and integrity were evaluated using phase-contrast microscopy as an indicator of hepatocyte cell health (Tyson & Green, 1987). Cultures for each treatment group (i.e., media, vehicle [0.2% DMSO], positive control inducers [multiple concentrations], and the ToxCast chemicals [multiple concentrations]) were observed and cell morphology was assessed relative to vehicle control cultures at each harvest time point (0, 6, 24, or 48 h). […] Images were evaluated at the conclusion of the study to assess changes in cell integrity and account for the effects of chemical exposure on uncharacteristic changes in concentration-dependent gene expression profiles. The results from these determinations of apparent cytotoxicity were annotated (yes/no) alongside the corresponding qNPA data for reference.At the conclusion of each treatment period, hepatocyte cultures (96-well) were washed with 1 volume of HBSS, lysed by addition of 25 ul ArrayPlate lysis buffer (HTG, Tucson, AZ), and 70 ul/well of Denaturation Oil, denatured by incubation at 95C for 10 min, and frozen at approximately -70C until analysis by nuclease protection assay (qNPA) (Roberts et al., 2007). For qNPA analysis, cell lysates were thawed at 50C for approximately 30 min, qNPA probes were added, and samples were incubated at 95C for 10 min to begin the detection process by denaturing the target RNA, dissociating the duplexes and secondary structure hybridization. At the conclusion of the hybridization period, S1 nuclease reagent was added to each sample to digest all nonprotected nucleotides at 50C for 60-90 min. […]
SMILES,AC50,outcome
COP(=S)(OC)Oc1ccc([N+](=O)[O-])cc1,6.74 µM (active),
COP(=O)(OC)OC=C(Cl)Cl,,inactive
Oc1ccc(Cl)cc1Cc1ccccc1,,inactive
CNC(=O)Oc1cccc(N=CN(C)C)c1,,inactive
OCCOc1ccccc1,,inactive
O=[N+]([O-])c1c(Cl)c(Cl)c(Cl)c(Cl)c1Cl,,inactive
COc1cc(OC)nc(NC(=O)NS(=O)(=O)c2cc(NC=O)ccc2C(=O)N(C)C)n1,,inactive
CCOCN(C(=O)CCl)c1c(C)cccc1CC,,inactive
O=C(Nc1ccccc1)Nc1cnns1,9.87 µM (active),
Clc1ccccc1-c1nnc(-c2ccccc2Cl)nn1,,inactive
CCOC1Oc2ccc(OS(C)(=O)=O)cc2C1(C)C (stereo not given),,inactive
Cc1[nH]c(=O)n(C(C)(C)C)c(=O)c1Cl,,inactive
COC(=O)c1ccccc1S(=O)(=O)NC(=O)Nc1nc(C)nc(OC)n1,,inactive
Oc1cc(Cl)ccc1Oc1ccc(Cl)cc1Cl,,inactive
CCOc1nc(NC)nc(NC(=O)NS(=O)(=O)c2ccccc2C(=O)OC)n1,,inactive
ClC1C(Cl)C(Cl)C(Cl)C(Cl)C1Cl (stereo not given),,inactive
CCS(=O)(=O)c1cccnc1S(=O)(=O)NC(=O)Nc1nc(OC)cc(OC)n1,,inactive
C[C@H]1[C@H](c2ccc(Cl)cc2)SC(=O)N1C(=O)NC1CCCCC1,,inactive
CNC(=O)/C=C(\C)OP(=O)(OC)OC,,inactive
COc1nn(CSP(=S)(OC)OC)c(=O)s1,,inactive

SMILES,AC50,outcome
CN1CSC(=S)N(C)C1,,inactive
CC(C)(C)C(O)C(Oc1ccc(Cl)cc1)n1cncn1 (stereo not given),2.43 µM (active),
O=C1c2ccccc2C(=O)N1SC(Cl)(Cl)Cl,,inactive
CCCN(CCC)c1c([N+](=O)[O-])cc(C(F)(F)F)cc1[N+](=O)[O-],3.27 µM (active),
CCN(CC)C(=O)SCc1ccc(Cl)cc1,20 µM (active),
CC(C)(C)C(O)/C(=C\c1ccc(Cl)cc1Cl)n1cncn1 (stereo not given),,inactive
CCC(C)(C)C(=O)OC1=C(c2ccc(Cl)cc2Cl)C(=O)OC12CCCCC2,,inactive
CCC(C)Nc1c([N+](=O)[O-])cc(C(C)(C)C)cc1[N+](=O)[O-] (stereo not given),2.8 µM (active),
CCC(C)(NC(=O)c1cc(Cl)c(C)c(Cl)c1)C(=O)CCl (stereo not given),,inactive
N#CN,,inactive
COP(=S)(OC)Oc1ccc(SC)c(C)c1,,inactive
CC1(C)C(C=C(Cl)Cl)C1C(=O)OC(C#N)c1ccc(F)c(Oc2ccccc2)c1 (stereo not given),,inactive
CC(C)OC(=O)Nc1cccc(Cl)c1,12.8 µM (active),
CNC(=O)CSP(=S)(OC)OC,,inactive
O=C(O)CCCOc1ccc(Cl)cc1Cl,,inactive
C#CCN1C(=O)COc2cc(F)c(N3C(=O)C4=C(CCCC4)C3=O)cc21,,inactive
CC(C)N(C(=O)COc1nnc(C(F)(F)F)s1)c1ccc(F)cc1,,inactive
O=[N+]([O-])/N=C1\NCCN1Cc1ccc(Cl)nc1,,inactive
Cc1cc(C)nc(NC(=O)NS(=O)(=O)c2ccccc2C(=O)OC2COC2)n1,,inactive
COC(=O)c1ccccc1S(=O)(=O)NC(=O)N(C)c1nc(C)nc(OC)n1,,inactive
